# Measurements from publication PMC11006913.
# Changes are numbered by the printed parent chain.
# Columns and labels:
# Experiment in all cases: PBM; 200 nM protein, PBS
# Settings in all cases: dsDNA, one strand shown
# [1] = molecular target: T1, SIX6 (Homo sapiens, UniProt O95475 114-200, L167I)
# T1 sequence: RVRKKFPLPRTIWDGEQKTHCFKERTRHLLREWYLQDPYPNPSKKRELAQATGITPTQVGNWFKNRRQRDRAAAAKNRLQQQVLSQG
# [2] = molecular target: T2, SIX6 (Homo sapiens, UniProt O95475 114-200, L143V)
# T2 sequence: T1 sequence with L30V, I54L
# [3] = molecular target: T3, SIX6 (Homo sapiens, UniProt O95475 114-200, H141N)
# T3 sequence: T1 sequence with H28N, I54L
# [4] = molecular target: T4, SIX6 (Homo sapiens, UniProt O95475 114-200, T165P)
# T4 sequence: T1 sequence with T52P, I54L
# [5] = molecular target: T5, SIX6 (Homo sapiens, UniProt O95475 114-200, L167M)
# T5 sequence: T1 sequence with I54M
# [6] = molecular target: T6, SIX6 (Homo sapiens, UniProt O95475 114-200, L143M)
# T6 sequence: T1 sequence with L30M, I54L
# [7] = molecular target: T7, SIX6 (Homo sapiens, UniProt O95475 114-200, L143I)
# T7 sequence: T1 sequence with L30I, I54L
# [8] = molecular target: T8, SIX6 (Homo sapiens, UniProt O95475 114-200, T165G)
# T8 sequence: T1 sequence with T52G, I54L
# [9] = molecular target: T9, SIX6 (Homo sapiens, UniProt O95475 114-200, T139Q)
# T9 sequence: T1 sequence with T26Q, I54L
# [10] = molecular target: T10, SIX6 (Homo sapiens, UniProt O95475 114-200, T165A)
# T10 sequence: T1 sequence with T52A, I54L
# [11] = molecular target: T11, SIX6 (Homo sapiens, UniProt O95475 114-200, L167V)
# T11 sequence: T1 sequence with I54V
# [12] = molecular target: T12, SIX6 (Homo sapiens, UniProt O95475 114-200)
# T12 sequence: T1 sequence with I54L
# [13] = molecular target: T13, SIX6 (Homo sapiens, UniProt O95475 114-200, T165I)
# T13 sequence: T1 sequence with T52I, I54L
Sequence,binding signal [1],binding signal [2],binding signal [3],binding signal [4],binding signal [5],binding signal [6],binding signal [7],binding signal [8],binding signal [9],binding signal [10],binding signal [11],binding signal [12],binding signal [13]
CCATATCA,"11.1 upbm affinity estimate (log intensity, higher = more binding, comparable within an allelic series)","10.1 upbm affinity estimate (log intensity, higher = more binding, comparable within an allelic series)","11.1 upbm affinity estimate (log intensity, higher = more binding, comparable within an allelic series)","9.48 upbm affinity estimate (log intensity, higher = more binding, comparable within an allelic series)","10.4 upbm affinity estimate (log intensity, higher = more binding, comparable within an allelic series)","10.8 upbm affinity estimate (log intensity, higher = more binding, comparable within an allelic series)","10.2 upbm affinity estimate (log intensity, higher = more binding, comparable within an allelic series)","11.1 upbm affinity estimate (log intensity, higher = more binding, comparable within an allelic series)","11 upbm affinity estimate (log intensity, higher = more binding, comparable within an allelic series)","11 upbm affinity estimate (log intensity, higher = more binding, comparable within an allelic series)","10.8 upbm affinity estimate (log intensity, higher = more binding, comparable within an allelic series)","10.9 upbm affinity estimate (log intensity, higher = more binding, comparable within an allelic series)","10.8 upbm affinity estimate (log intensity, higher = more binding, comparable within an allelic series)"
CCCTCTGC,"8.98 upbm affinity estimate (log intensity, higher = more binding, comparable within an allelic series)","8.83 upbm affinity estimate (log intensity, higher = more binding, comparable within an allelic series)","9.02 upbm affinity estimate (log intensity, higher = more binding, comparable within an allelic series)","8.85 upbm affinity estimate (log intensity, higher = more binding, comparable within an allelic series)","8.95 upbm affinity estimate (log intensity, higher = more binding, comparable within an allelic series)","9.06 upbm affinity estimate (log intensity, higher = more binding, comparable within an allelic series)","8.9 upbm affinity estimate (log intensity, higher = more binding, comparable within an allelic series)","9.1 upbm affinity estimate (log intensity, higher = more binding, comparable within an allelic series)","9.06 upbm affinity estimate (log intensity, higher = more binding, comparable within an allelic series)","9.06 upbm affinity estimate (log intensity, higher = more binding, comparable within an allelic series)","8.95 upbm affinity estimate (log intensity, higher = more binding, comparable within an allelic series)","9.05 upbm affinity estimate (log intensity, higher = more binding, comparable within an allelic series)","8.97 upbm affinity estimate (log intensity, higher = more binding, comparable within an allelic series)"
ACCGCGCC,"8.84 upbm affinity estimate (log intensity, higher = more binding, comparable within an allelic series)","8.82 upbm affinity estimate (log intensity, higher = more binding, comparable within an allelic series)","8.81 upbm affinity estimate (log intensity, higher = more binding, comparable within an allelic series)","8.88 upbm affinity estimate (log intensity, higher = more binding, comparable within an allelic series)","8.85 upbm affinity estimate (log intensity, higher = more binding, comparable within an allelic series)","8.81 upbm affinity estimate (log intensity, higher = more binding, comparable within an allelic series)","8.86 upbm affinity estimate (log intensity, higher = more binding, comparable within an allelic series)","8.91 upbm affinity estimate (log intensity, higher = more binding, comparable within an allelic series)","8.95 upbm affinity estimate (log intensity, higher = more binding, comparable within an allelic series)","8.82 upbm affinity estimate (log intensity, higher = more binding, comparable within an allelic series)","8.78 upbm affinity estimate (log intensity, higher = more binding, comparable within an allelic series)","8.78 upbm affinity estimate (log intensity, higher = more binding, comparable within an allelic series)","8.84 upbm affinity estimate (log intensity, higher = more binding, comparable within an allelic series)"
ATGATATC,"11.4 upbm affinity estimate (log intensity, higher = more binding, comparable within an allelic series)","10.5 upbm affinity estimate (log intensity, higher = more binding, comparable within an allelic series)","11.5 upbm affinity estimate (log intensity, higher = more binding, comparable within an allelic series)","9.88 upbm affinity estimate (log intensity, higher = more binding, comparable within an allelic series)","10.9 upbm affinity estimate (log intensity, higher = more binding, comparable within an allelic series)","11.2 upbm affinity estimate (log intensity, higher = more binding, comparable within an allelic series)","10.6 upbm affinity estimate (log intensity, higher = more binding, comparable within an allelic series)","11.6 upbm affinity estimate (log intensity, higher = more binding, comparable within an allelic series)","11.5 upbm affinity estimate (log intensity, higher = more binding, comparable within an allelic series)","11.4 upbm affinity estimate (log intensity, higher = more binding, comparable within an allelic series)","11.4 upbm affinity estimate (log intensity, higher = more binding, comparable within an allelic series)","11.3 upbm affinity estimate (log intensity, higher = more binding, comparable within an allelic series)","11.2 upbm affinity estimate (log intensity, higher = more binding, comparable within an allelic series)"
GATATCCA,"11.1 upbm affinity estimate (log intensity, higher = more binding, comparable within an allelic series)","10.3 upbm affinity estimate (log intensity, higher = more binding, comparable within an allelic series)","11 upbm affinity estimate (log intensity, higher = more binding, comparable within an allelic series)","9.81 upbm affinity estimate (log intensity, higher = more binding, comparable within an allelic series)","10.7 upbm affinity estimate (log intensity, higher = more binding, comparable within an allelic series)","10.9 upbm affinity estimate (log intensity, higher = more binding, comparable within an allelic series)","10.3 upbm affinity estimate (log intensity, higher = more binding, comparable within an allelic series)","11.1 upbm affinity estimate (log intensity, higher = more binding, comparable within an allelic series)","11 upbm affinity estimate (log intensity, higher = more binding, comparable within an allelic series)","11 upbm affinity estimate (log intensity, higher = more binding, comparable within an allelic series)","10.9 upbm affinity estimate (log intensity, higher = more binding, comparable within an allelic series)","10.9 upbm affinity estimate (log intensity, higher = more binding, comparable within an allelic series)","10.8 upbm affinity estimate (log intensity, higher = more binding, comparable within an allelic series)"
